Results from PubChem BioAssay (NCATS).
Inconclusive results are not listed. Calls of active or inactive are those of the source. Calls follow the shape of the dose curve; as a rule, active = well fitted curve in the direction sought with a large enough effect; inconclusive = small, poorly fitted or top-dose-only effect, or another doubt; inactive = no such curve, though single readings can be large; an effect the other way counts as inactive or inconclusive.

Assays:
[1] = qHTS of pediatric cancer cell lines to identify multiple opportunities for drug repurposing: Primary screen for LAN-5 cells (AID 1347100)
Summary of the method: (§1)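 Cells (500-1,000/well) rested 5 h, then received compounds for 48 h; metabolically active cells were measured by CellTiter-Glo luminescence. Final concentrations spanned up to 46 µM (MIPE, 11-point) or 0.59 nM-46 µM (NPC, 8-point) in primary screens, 11-point in follow-ups.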

[2] = qHTS of pediatric cancer cell lines to identify multiple opportunities for drug repurposing: Primary screen for BT-12 cells (AID 1347101); also: nearly all actives have a fitted effect of over 25% in size
Summary of the method: as §1

[3] = qHTS of pediatric cancer cell lines to identify multiple opportunities for drug repurposing: Primary screen for Rh18 cells (AID 1347102); also: nearly all actives have a fitted effect of over 65% in size
Summary of the method: as §1

[4] = qHTS of pediatric cancer cell lines to identify multiple opportunities for drug repurposing: Primary screen for OHS-50 cells (AID 1347103); also: nearly all actives have a fitted effect of over 40% in size
Summary of the method: as §1

[5] = qHTS of pediatric cancer cell lines to identify multiple opportunities for drug repurposing: Primary screen for RD cells (AID 1347104); also: nearly all actives have a fitted effect of over 55% in size
Summary of the method: (§2)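 Cells seeded at 500-1,000 cells/well in growth media, rested 5 hours at 37 degrees C, 5% CO2, then dosed; MIPE compounds at 11-point (from 0.78 nM) and NPC at 8-point (from 0.59 nM) final concentrations. Viability by CellTiter-Glo luminescence after 48 hours.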

[6] = qHTS of pediatric cancer cell lines to identify multiple opportunities for drug repurposing: Primary screen for MG 63 (6-TG R) cells (AID 1347105); also: nearly all actives have a fitted effect of over 50% in size
Summary of the method: as §2

[7] = qHTS of pediatric cancer cell lines to identify multiple opportunities for drug repurposing: Primary screen for control Hh wild type fibroblast cells (AID 1347106);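 also: series mostly up to about 46 µM; a drop in luminescence marks cytotoxicity and a rise apparent proliferation; nearly all actives have a fitted effect of over 55% in size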
Summary of the method: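 Cells (500-1,000/well) in growth media were settled 5 h at 37 degrees C, then given compounds for 48 h. Viability was read as CellTiter-Glo luminescence. Primary runs used MIPE at 11 points (0.78 nM-46 µM) and NPC at 8 points (0.59 nM-46 µM); follow-ups used 11 points.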

[8] = qHTS of pediatric cancer cell lines to identify multiple opportunities for drug repurposing: Primary screen for Rh30 cells (AID 1347107); also: series mostly up to about 46 µM; nearly all actives have a fitted effect of over 75% in size
Summary of the method: as §1

[9] = qHTS of pediatric cancer cell lines to identify multiple opportunities for drug repurposing: Primary screen for Rh41 cells (AID 1347108);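 also: series mostly up to about 46 µM; luminescence drop marks cytotoxic hits; nearly all actives have a fitted effect of over 70% in size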
Summary of the method: as §2

Measured: Potency

CC(C(=O)O)c1ccc2c(c1)[nH]c1ccc(Cl)cc12 (stereo not drawn)
inactive: [1] | [2] | [3] | [4] | [5] | [6] | [7] | [8] | [9]

CNC(=O)c1c(I)c(NC(=O)CCCCC(=O)Nc2c(I)c(C(=O)O)c(I)c(C(=O)NC)c2I)c(I)c(C(=O)O)c1I
inactive: [1] | [2] | [3] | [4] | [5] | [6] | [7] | [8] | [9]

O=C(OCc1ccccc1)c1ccccc1
inactive: [1] | [2] | [3] | [4] | [5] | [6] | [7] | [8] | [9]

CC(=O)c1ccc(OCC(=O)N2CCCCC2)cc1
inactive: [1] | [2] | [3] | [4] | [6] | [7] | [8] | [9]

C=CCCCCCCCCC(=O)O
inactive: [1] | [2] | [3] | [4] | [5] | [6] | [7] | [8] | [9]

CCOc1ccc2nc(S(N)(=O)=O)sc2c1
inactive: [1] | [2] | [3] | [4] | [5] | [6] | [7] | [8] | [9]

CCCCCCCCCCCC(=O)[O][Sn]([CH2]CCC)([CH2]CCC)[O]C(=O)CCCCCCCCCCC
inactive: [1] | [2] | [3] | [4] | [5] | [6] | [7] | [8] | [9]

CC(C)(C)c1nnc(NS(=O)(=O)c2ccc(N)cc2)s1
inactive: [1] | [2] | [3] | [4] | [5] | [6] | [7] | [8] | [9]

CCCCCCCC/C=C/C(=O)O
inactive: [1] | [2] | [3] | [4] | [5] | [6] | [7] | [8] | [9]

CCCCCCCCCCCCOCCO
inactive: [1] | [2] | [3] | [4] | [5] | [6] | [7] | [8] | [9]

C[N+]1(C)[C@@H]2CC(OC(=O)[C@H](CO)c3ccccc3)C[C@H]1[C@@H]1O[C@@H]12 (stereo partly drawn)
inactive: [1] | [2] | [3] | [4] | [5] | [6] | [7] | [8] | [9]

C/C(=N\O)c1ccc(OCC(=O)N2CCCCC2)cc1
inactive: [1] | [2] | [3] | [4] | [6] | [7] | [8] | [9]

CC(C(=O)O)c1ccc(C(=O)c2cccs2)cc1 (stereo not drawn)
inactive: [1] | [2] | [3] | [4] | [5] | [6] | [7] | [8] | [9]

CC(C(=O)O)c1ccc(C(=O)c2ccccc2)s1 (stereo not drawn)
inactive: [1] | [2] | [3] | [4] | [5] | [7] | [8] | [9]

CC(=O)SCC(CC(=O)c1ccc(C)cc1)C(=O)O (stereo not drawn)
inactive: [1] | [2] | [3] | [4] | [5] | [6] | [7] | [8] | [9]

COc1ccnc2c1CCCCC2S(=O)c1nc2ccccc2[nH]1 (stereo not drawn)
inactive: [1] | [2] | [3] | [4] | [6] | [7] | [8] | [9]

COc1cc2c3cc1Oc1cc(ccc1O)C[C@@H]1c4c(cc(OC)c(O)c4Oc4ccc(cc4)C[C@@H]3N(C)CC2)CC[N+]1(C)C
inactive: [1] | [2] | [3] | [4] | [5] | [6] | [7] | [8] | [9]

O=C(O)Cc1ccc(-c2ccccc2)cc1
inactive: [1] | [2] | [3] | [4] | [5] | [6] | [7] | [8] | [9]

O=C(O)Cc1ccc2c(c1)C(=O)c1ccccc1CO2
inactive: [1] | [2] | [3] | [4] | [5] | [6] | [7] | [8] | [9]

Nc1ccc(O)c(C(=O)O)c1
inactive: [1] | [2] | [3] | [4] | [6] | [7] | [8] | [9]

CN(C)CCn1nnnc1SCC1=C(C(=O)O)N2C(=O)[C@@H](NC(=O)Cc3csc(N)n3)[C@H]2SC1
inactive: [1] | [2] | [3] | [4] | [5] | [6] | [7] | [8] | [9]

NCCO
inactive: [1] | [2] | [3] | [4] | [5] | [6] | [7] | [8] | [9]
